High-throughput results deposited in PubChem BioAssay by National Center for Advancing Translational Sciences (NCATS).
TDP1 cell CPT: DT40-hTDP1 cell growth loss with CPT; chicken DT40 Tdp1-/-;hTDP1 cells + 20 nM CPT, ATP luminescence, 48 h; Potency, µM (top dose mostly 46.2 µM), usual class: inhibitors; 12% of 420,000 active; note: nearly all actives have a fitted effect of over 55% in size
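Cell growth measured by CellTiter-Glo luminescence after a minimum 48 h, 37 C compound exposure with 20 nM CPT in Tdp1-knockout DT40 cells stably expressing hTDP1, seeded 400/well; qHTS titration format.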
TGFb inhibitor: blocks TGF-b signaling. HepG2 CAGA-GFP TGF-b/SMAD3 reporter, GFP fluorescence, 18 h; TGF-beta stimulated, 500 pg/mL final. Potency, µM (titrated, usually from 46.1 µM), most hits filed as inhibitors. 1.2% of 410,000 active; note: nearly all actives have a fitted effect of over 65% in size
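Using HEPG2 CAGA-GFP reporter cells at 1000 cells/well, we pinned test compounds, stimulated with recombinant TGF-beta (500 pg/mL final) and measured total well GFP after 18 h.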
S-ASM inh: inhibitors of human secretory acid sphingomyelinase; P17405; 0.006% of 340,000 active; Potency, µM (series often up to 57.5 µM), usual class: inhibitors; placental ASM, HMU-PC fluorogenic substrate, 60 min
Target sequence (P17405 47-631 limits assumed): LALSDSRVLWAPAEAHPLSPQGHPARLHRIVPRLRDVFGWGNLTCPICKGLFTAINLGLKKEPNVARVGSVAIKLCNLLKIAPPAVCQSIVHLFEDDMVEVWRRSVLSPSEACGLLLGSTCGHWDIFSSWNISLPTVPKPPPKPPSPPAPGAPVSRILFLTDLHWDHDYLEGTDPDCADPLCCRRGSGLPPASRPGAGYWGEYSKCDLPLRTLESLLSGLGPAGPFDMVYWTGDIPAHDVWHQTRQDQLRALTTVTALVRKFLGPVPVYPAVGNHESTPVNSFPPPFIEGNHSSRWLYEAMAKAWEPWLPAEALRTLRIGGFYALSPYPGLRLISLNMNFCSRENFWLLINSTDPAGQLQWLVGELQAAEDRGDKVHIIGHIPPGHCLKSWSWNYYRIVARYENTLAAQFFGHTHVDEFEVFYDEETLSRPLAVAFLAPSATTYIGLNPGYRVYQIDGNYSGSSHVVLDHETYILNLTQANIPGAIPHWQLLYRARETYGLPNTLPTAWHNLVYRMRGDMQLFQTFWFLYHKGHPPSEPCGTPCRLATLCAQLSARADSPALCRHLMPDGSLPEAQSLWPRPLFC
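Fluorescence read-out (Ex 386 nm, Em 447 nm) after stopping the reaction at pH 10. Enzyme: ASM from human placenta; substrate HMU-PC0, 9 uM final; 60 min, 37 °C. Compound preincubation 10 min, ambient temperature.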
TDP1 cell noCPT: qHTS for Inhibitors of human tyrosyl-DNA phosphodiesterase 1 (TDP1): qHTS in cells in absence of CPT. DT40 Tdp1-/- hTDP1 cells, no CPT, ATP luminescence, 48 h. Potency, µM (titrated, usually from 46.2 µM), most hits filed as inhibitors. 15% of 420,000 active. AID 686978, 2013; note: nearly all actives have a fitted effect of over 55% in size
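Luminescent ATP content (CellTiter-Glo) served as the growth readout. Knockout chicken DT40 cells expressing human TDP1 were exposed to compounds without camptothecin for a minimum 48 hr at 37 °C.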
HepG2 viability: counter-screen for TGF-b inhibitors: cytotoxicity in HepG2 cells | Potency, µM (top dose mostly 46.1 µM), actives largely listed as cytotoxic | 0.76% of 410,000 active | HepG2 CAGA-GFP viability, ATP luminescence, 18 h
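CellTiter-Glo luminescence gave cytotoxicity after 18 hours at 37 degrees C. The cells were HepG2 CAGA-GFP in 1% FBS DMEM, stimulated with 500 pg/mL TGF-beta after compound addition. %Activity was normalised to no-cell wells (complete cell-killing) and DMSO (no toxicity), and curves were fitted and classified.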
IL-1B inflam inh: inhibitors of inflammasome signaling (IL-1 beta secretion); THP-1 LPS/ATP IL-1B secretion, AlphaLISA, 16 h; hits give low values; 4.7% of 360,000 active; activity change, % at 57.5 µM; in the data active = activity change below about -50%; inconclusive = mostly about -30% to -49%
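THP-1 cells pretreated 1 hr with compounds (up to 57.5 uM final), then stimulated with LPS (250 ng/mL final) plus ATP (1.25 mM final); secreted IL-1B measured by AlphaLISA after 16 hr, decreased signal indicating inhibition.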
Large screens that a line does not name were inactive. The list is not random: actives were taken first. Their share in the collection is about 19%. Unless noted, calls come from the whole dose curve; as a rule, active = well fitted curve in the direction sought with a large enough effect; inconclusive = small, poorly fitted or top-dose-only effect, or another doubt; inactive = no such curve, though single readings can be large; an effect the other way counts as inactive or inconclusive.

O=C(CSc1ncnc2ccccc12)Nc1ccc2c(c1)OCO2	TDP1 cell CPT inconclusive, TDP1 cell noCPT inconclusive, IL-1B inflam inh -65
CCOC(=O)C1(CCC(C)C)CC(CSc2nc3ccccc3[nH]2)OC1=O (stereo not given)	TDP1 cell CPT 11.6µM, TDP1 cell noCPT 18.4µM
COc1ccc(OC)c(-c2cc(C(=O)N3CCN(c4ncccn4)CC3)c3ccccc3n2)c1	TDP1 cell CPT 16µM, TGFb inhibitor inconclusive, TDP1 cell noCPT 18µM
Cc1ccc(C(=O)NC2CC(C)(C)NC(C)(C)C2)cc1S(=O)(=O)N1CCOCC1	none (no result: S-ASM inh)
COc1cccc(C(=O)NC2CCCc3c2cnn3-c2ccc(C)c(C)c2)c1OC (stereo not given)	TDP1 cell CPT inconclusive, TDP1 cell noCPT inconclusive
COc1ccc(NC(=O)CN(C)C(=O)CCNS(=O)(=O)c2ccc(Br)cc2)cc1	none
O=[N+]([O-])c1ccc(C=NN2CCOCC2)s1	TDP1 cell CPT 20.6µM, TDP1 cell noCPT inconclusive (no result: S-ASM inh)
COc1ccc(Oc2ccc(N/C=C/C(=O)C(C)(C)C)cc2)cc1	none
COc1ccc(CCNc2oc(COc3ccccc3)nc2C#N)cc1	TDP1 cell CPT inconclusive, TDP1 cell noCPT inconclusive
CC(C)C(=O)N1CCN(c2ccc(NC(=O)COc3ccccc3[N+](=O)[O-])cc2)CC1	TDP1 cell CPT 14.6µM, TDP1 cell noCPT 18.4µM, IL-1B inflam inh -90.2
CCc1cc(=O)oc2cc(C)cc(OCC(=O)NC(Cc3ccc(Cl)cc3)C(=O)O)c12 (stereo not given)	none
Cc1ccccc1-n1nc2c(c1NC(=O)c1c(-c3ccccc3Cl)noc1C)CSC2	TGFb inhibitor inconclusive, TDP1 cell noCPT 21µM
CC(C)C[C@@H](CN1CCC[C@@H]1CN1C(=S)NC[C@@H]1Cc1ccccc1)N1C[C@H](Cc2ccc(O)cc2)N(CCc2ccccc2)C1=S	TDP1 cell CPT inconclusive, TGFb inhibitor inconclusive, TDP1 cell noCPT 18µM (no result: S-ASM inh)
CC(C)(C)OC(=O)N1CCC(c2c(C(=O)NCCN3CCOCC3)cnn2-c2cccc(F)c2)CC1	none (no result: S-ASM inh, IL-1B inflam inh)
CC(C)c1cc(C(=O)N2CCCC(CCC(=O)NCc3ccccc3F)C2)n(C)n1 (stereo not given)	TDP1 cell CPT inconclusive, TDP1 cell noCPT 13µM
COc1ccccc1N(C(=O)c1ccco1)C(C(=O)NC1CCCC1)c1cccs1 (stereo not given)	none
COCCn1c(CNC(=O)c2cc([N+](=O)[O-])ccc2Cl)nc2cccnc21	TGFb inhibitor inconclusive (no result: S-ASM inh, IL-1B inflam inh)
OC1c2c(F)cccc2N=C2CCCCN21 (stereo not given)	TDP1 cell CPT 8.2µM, TDP1 cell noCPT inconclusive (no result: S-ASM inh)
CC1C(=O)C(C)C(c2cccs2)NC1c1cccs1 (stereo not given)	none
CCC(=O)NC(c1ccc(C)cc1)c1ccc2cccnc2c1O (stereo not given)	TDP1 cell CPT 4.1µM, TGFb inhibitor inconclusive, TDP1 cell noCPT 4.6µM
O=C(NCCc1ccccc1)C(=O)NCC(c1cccnc1)N1CCN(c2ccc(F)cc2)CC1 (stereo not given)	TDP1 cell CPT 14.6µM, TDP1 cell noCPT 10.3µM (no result: S-ASM inh, IL-1B inflam inh)
O=C(N/N=C/c1cn(CCOc2ccccc2)c2ccccc12)c1ccncc1	TGFb inhibitor inconclusive
CCOC(=O)c1ccc(NC(=O)c2cccc3c(=O)c4c([nH]c23)CCCC4)cc1	TDP1 cell CPT inconclusive (no result: S-ASM inh, IL-1B inflam inh)
COc1ccc(S(=O)(=O)N2CCC(c3nnc(-c4ccccc4C)o3)CC2)c(OC)c1	TDP1 cell CPT 8.2µM, TGFb inhibitor inconclusive, TDP1 cell noCPT 6.5µM (no result: S-ASM inh, IL-1B inflam inh)
O=C(NCCCN1CCOCC1)c1ccccc1N1C(=O)[C@@H]2Cc3c([nH]c4ccccc34)C(c3cccc(Cl)c3)N2C1=O (stereo not given in full)	TDP1 cell CPT 9.2µM, TDP1 cell noCPT 10µM
CCN(CC)S(=O)(=O)c1ccc(N2CCCC2)c(NS(=O)(=O)c2ccc([N+](=O)[O-])cc2)c1	TDP1 cell CPT inconclusive
COc1ccc(OC)c(NC(=O)c2c(NCc3cccs3)sc3c2CCCCC3)c1	TDP1 cell CPT 23µM, TDP1 cell noCPT inconclusive (no result: S-ASM inh, IL-1B inflam inh)
